Source: PubChem (National Center for Advancing Translational Sciences (NCATS))
KB-V1 cytotox = qHTS assay for MDR1-selective chemotherapeutics: Primary screen using the drug-selected MDR subline cells KB-V1; KB-V1 MDR cells viability, CellTiter-Glo, 72 h; Potency, µM (top dose mostly 46.1 µM), usual class: cytotoxic; 400,000 compounds, 3.4% hits; AID 1347076, 2019; also: nearly all actives have a fitted effect of over 60% in size
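Drug-selected KB-V1 cells, grown in DMEM lacking phenol red with 10% FBS, receive compound titrations; after three days at 37 degrees C, surviving cell ATP is quantified by CellTiter-Glo luminescence and responses normalized and curve-fitted.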
HT1080 IDH1KD tx = qHTS for induction of synthetic lethality in tumor cells producing 2HG: qHTS for the HT-1080-IDH1KD cell line; Potency, µM (doses to about 46.1 µM), inactives show top-dose activity, negative = toxicity, actives largely listed as cytotoxic; AID 686971, 2013; 360,000 compounds, 2% hits; HT-1080 IDH1 knockdown viability, ATP luminescence, 48 h;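 also: 0% = DMSO wells and -100% = cell-free medium wells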
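% activity derives from luminescence (CellTiter-Glo), normalised to DMSO and no-cell wells. HT-1080-IDH1KD cells, 750/well, had 48 h compound exposure at 37 °C.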
DT40 TDP1 CPT = qHTS for Inhibitors of human tyrosyl-DNA phosphodiesterase 1 (TDP1): qHTS in cells in presence of CPT | chicken DT40 Tdp1-/-;hTDP1 cells + 20 nM CPT, ATP luminescence, 48 h | Potency, µM (titrated, usually from 46.2 µM), for inactives: at the top dose activity change, negative = growth inhibition, actives largely listed as inhibitors | 420,000 compounds, 12% hits | AID 686979, 2013; also: nearly all actives have a fitted effect of over 55% in size
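Chicken DT40 Tdp1-/- cells stably complemented with human TDP1 were seeded at 400 cells/well in medium containing 20 nM camptothecin, exposed to pin-transferred compounds, and grown at 37 °C for at least 48 hr. Viability was read as ATP luminescence.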
HT1080-NT tox = qHTS for induction of synthetic lethality in tumor cells producing 2HG: qHTS for the HT-1080-NT fibrosarcoma cell line; HT-1080-NT fibrosarcoma viability, CellTiter-Glo ATP luminescence, 48 h; Potency, µM (series often up to 46.1 µM), inactives show top-dose activity, negative = less viability, most hits filed as cytotoxic; 360,000 compounds, 1.6% hits; AID 686970, 2013;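 also: NT is the 2HG producing partner of a matched IDH1 knockdown line; 0% = DMSO-treated cells and -100% = media-only wells without cells; nearly all actives have a fitted effect of over 55% in size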
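HT-1080-NT; 750 cells/well; 5% FBS RPMI; 48 h compound, 37 degrees C; CellTiter-Glo luminescence; curve fitting and curve-class assignment.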
KB-3-1 tox = qHTS assay for MDR1-selective chemotherapeutics: Primary screen using the parental adenocarcinoma cell KB-3-1; 400,000 compounds, 1.4% hits; KB-3-1 viability, CellTiter-Glo ATP luminescence, 72 h; AID 1347075, 2019; Potency, µM (doses to about 46.1 µM), hits mostly cytotoxic; also: nearly all actives have a fitted effect of over 60% in size
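Luminescent ATP read-out (CellTiter-Glo) measures survival of drug-naive KB-3-1 cells after 72 h compound exposure at 37 °C. Titration series was screened from lowest to highest concentration, with DMSO vehicle plates as background controls.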
DT40 TDP1 no CPT = qHTS for Inhibitors of human tyrosyl-DNA phosphodiesterase 1 (TDP1): qHTS in cells in absence of CPT; DT40 Tdp1-/- hTDP1 cells, no CPT, ATP luminescence, 48 h; Potency, µM (doses to about 46.2 µM), for inactives: at the top dose activity change, negative = growth inhibition, hits mostly inhibitors; AID 686978, 2013; 420,000 compounds, 15% hits; also: nearly all actives have a fitted effect of over 55% in size
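Seeded 400 DT40-hTDP1 cells/well (vehicle DMSO, no 20 nM CPT); pinned compounds; ≥48 hr at 37 °C; CellTiter-Glo luminescence as viability measure.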
* hit, by the source's call; i = inactive; ? = inconclusive; · = no result given; [ ] = another dose, or the depositor's remark. A selection: hits, their analogues and other compounds. The true share with any hit is near 19%. Calls follow the shape of the dose curve; as a rule, active = well fitted curve in the direction sought with a large enough effect; inconclusive = small, poorly fitted or top-dose-only effect, or another doubt; inactive = no such curve, though single readings can be large; an effect the other way counts as inactive or inconclusive. Unless noted, % is scaled to controls: 0 for no effect and ±100 for the full control effect; potency is read from the fitted curve at half-maximal effect.

SMILES	KB-V1 cytotox	HT1080 IDH1KD tx	DT40 TDP1 CPT	HT1080-NT tox	KB-3-1 tox	DT40 TDP1 no CPT
CCc1ccc(C(=O)NNC(=O)c2ccc(OCC(=O)N3CCOCC3)c(OC)c2)cc1	?	0%	3%	1%	i	14%
CCCn1cc(S(=O)(=O)c2ccc(CC)cc2)c(=O)c2cc(F)c(N3CCN(C)CC3)cc21	i	·	16µM*	·	i	26µM*
COc1ccc(OC)c(Nc2ncnc3c2nc2n3CCCC2)c1	·	·	9.2µM*	·	·	?
COc1ccc(N2CCN(C(=O)COC(=O)c3ccc(C)o3)CC2)cc1	i	7%	?	7%	i	?
O=C1NC(=S)N(C(=O)c2ccc(F)cc2)/C1=C/c1ccccc1	?	-28%	23µM*	-23%	?	13µM*
C[C@H](NC(=O)c1nc[nH]c1C(=O)N[C@@H](CCCCNC(=O)OC(C)(C)C)C(=O)OC(C)(C)C)C(=O)OC(C)(C)C	i	-29%	?	-19%	i	?
Cc1cc(C)c(O)c(-c2cc(C(=O)NCc3ccccc3)[nH]n2)c1	i	?	18µM*	?	i	?
COC(=O)c1ccc(NC(=O)CN2CCN(CCO)CC2)cc1	i	8%	-12%	11%	i	-3%
COc1ccc(-c2noc(CCC(=O)NCC3CCCO3)n2)cc1 (centres undefined)	i	9%	8%	1%	i	-2%
CC1CCC(NC(=O)c2nn(C)c(=O)c3ccccc23)CC1 (centres undefined)	i	8%	-25%	0%	i	-23%
CCOc1ccc(NC(=O)CSc2nc(-c3ccccc3)c3cc(OCC)ccc3n2)cc1	·	·	15µM*	·	·	?
COC(=O)c1ccc(NC2=CC(=O)CC(C)(C)C2)cc1	i	?	23µM*	?	?	23µM*
CCOc1cc(CNc2ccc(N3CCOCC3)cc2)cc(Br)c1OCC	?	?	?	-18%	?	16µM*
Cc1ccccc1NC(=O)/C(=C/c1ccccc1)c1ccccc1	i	-9%	21µM*	2%	i	12µM*
CN(C)S(=O)(=O)N1CCN(c2ccnc3cc(Cl)ccc23)CC1	i	-2%	23µM*	-8%	i	13µM*
CCN(C(=O)c1cn(CC)c(=O)c2cc(OC)c(OC)cc12)c1ccc(C)c(C)c1	i	·	23µM*	·	i	?
CCc1ccc(C(=O)c2cn(CC(=O)Nc3ccc(F)cc3)c3cc4c(cc3c2=O)OCO4)cc1	i	·	?	·	?	-26%
COCCNC(=O)C1CCCN(C(=O)c2ccc3sccc3c2)CC1 (centres undefined)	i	24%	-13%	11%	i	4%
O=C1C2ON(c3ccc(Br)cc3)C(c3cccnc3)C2C(=O)N1C1CCCCC1 (centres undefined)	i	-2%[9.24 µM]	?	9%	i	18µM*
O=C(/C=C/c1ccc(Cl)cc1Cl)c1ccc[nH]1	i	-15%	?	?	i	?
O=C(NCCSc1c[nH]c2ccccc12)c1ccccc1Cl	?	·	-18%	·	i	?
